# Only some compounds are listed: those with a hit (about 14% of all), similar ones and a draw of the others.
# USP17 block: inhibitors of human USP17 deubiquitinase; purified USP17, Ub-rhodamine cleavage fluorescence, 3 h; inhibition, % at 50 µM; 6.5% of 47,000 active; AID 1645855
# USP8 inh: inhibitors of human USP8 deubiquitinase. 4.2% of 47,000 active. purified USP8, Ub-rhodamine cleavage fluorescence, 30 min. inhibition, % at 20 µM. P40818
# USP10 block: human USP10 deubiquitinase inhibition. purified USP10, Ub-rhodamine fluorescence, 60 min. inhibition, % at 20 µM. 1.1% of 47,000 active. AID 1645856
# USP28 inh: inhibitors of human USP28 deubiquitinase. Q96RU2. purified USP28, Ub-rhodamine cleavage fluorescence, 30 min. inhibition, % at 25 µM. 3% of 47,000 active. AID 1645857
# USP30 block: inhibitors of human USP30 deubiquitinase; Q70CQ3; purified USP30, Ub-rhodamine cleavage fluorescence; inhibition, % at 25 µM; 5.3% of 47,000 active; AID 1645860
# Target sequence (Q70CQ3 whole entry, looked up): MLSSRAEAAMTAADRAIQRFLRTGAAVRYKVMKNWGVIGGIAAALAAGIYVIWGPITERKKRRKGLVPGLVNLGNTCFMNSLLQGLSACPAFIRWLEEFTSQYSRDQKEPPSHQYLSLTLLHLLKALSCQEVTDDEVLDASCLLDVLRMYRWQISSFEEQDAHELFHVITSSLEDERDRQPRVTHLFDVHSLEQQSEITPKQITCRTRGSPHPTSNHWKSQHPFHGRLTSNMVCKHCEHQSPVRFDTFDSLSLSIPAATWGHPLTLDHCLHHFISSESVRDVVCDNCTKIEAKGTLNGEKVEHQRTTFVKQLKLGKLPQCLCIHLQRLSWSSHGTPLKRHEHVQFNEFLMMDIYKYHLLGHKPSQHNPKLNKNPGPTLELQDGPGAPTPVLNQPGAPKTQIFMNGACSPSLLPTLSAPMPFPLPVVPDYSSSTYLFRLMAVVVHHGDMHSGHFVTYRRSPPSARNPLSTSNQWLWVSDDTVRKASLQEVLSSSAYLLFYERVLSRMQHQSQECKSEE
# * hit, by the source's call; i = inactive; . = not tested or not shown. Cut-off read from the data, not from the text of the source: active = inhibition above about 30%; inactive = the rest.
SMILES,USP17 block,USP8 inh,USP10 block,USP28 inh,USP30 block
Clc1ccc(-c2cc3nc(NCCc4ccncc4)ccn3n2)cc1,.,14.1,-8.2,-5.8,-55.4
Cc1ccccc1C(=O)N1CCN(CCNC(=O)C(=O)Nc2ccc(Cl)cc2)CC1,15.4,13.0,-3.1,12.9,42.4*
Cc1cc(C)c(NC(=O)Cn2c(=O)n(CCC(=O)NCc3ccc4c(c3)OCO4)c(=O)c3sccc32)c(C)c1,75.1*,26.7,56.9*,49.3*,27.3
O=C(Cn1c(=O)n(Cc2ccc3c(c2)OCO3)c(=O)c2ccccc21)Nc1ccc2c(c1)OCCO2,0.0,-1.8,13.2,11.7,-4.7
CCCCC(=O)Nc1cc(=O)[nH]c2nc(Cc3ccccc3)nn12,4.9,1.0,4.1,-3.0,-0.3
CC1=CN2C(=N)/C(=C/c3cn(Cc4ccc(Cl)cc4)c4ccccc34)C(=O)N=C2S1,-186.4,-96.9,-9.4,-274.4,i
Cc1c(Cl)cccc1NC(=O)CN1c2ccccc2S(=O)(=O)c2ccccc21,-21.1,-10.4,-1.3,.,.
CCCCN(c1ccccc1)S(=O)(=O)c1ccc(N2CCCCS2(=O)=O)cc1,12.0,-1.4,1.8,11.3,18.3
CC(=O)Cn1c(=O)n(-c2ccc(Cl)c(Cl)c2)c(=O)c2cc(-c3ccccc3)sc21,-5.9,-0.9,1.8,-7.9,-5.7
COc1ccc(NC(=O)[C@H](C)NC(=O)c2cc3c(OC)cccc3[nH]2)cc1Cl,85.8*,97.8*,51.4*,74.2*,69.9*
CC(=O)Nc1cc(-c2cnn(C)c2)cn2c(-c3cnn(C)c3)cnc12,-3.5,2.3,-10.4,-37.4,-183.7
CCOc1ccc(-c2csc3ncn(CC(=O)NCc4ccccc4)c(=O)c23)cc1,36.7*,-9.2,1.2,-5.7,-86.2
O=C(C1CCC1)N1CCC(c2nc3c(nnn3Cc3c(F)cccc3Cl)c(=O)[nH]2)CC1,-4.5,-0.3,2.7,-7.9,5.9
O=c1[nH]c(=O)n(Cc2ccccc2)c2c1CN(C1CCCCC1)CN2,-5.0,-39.3,0.0,0.5,-18.6
CCC1OC(O)(C(C)C(O)C(C)C2OC(=O)/C(C)=C/C(C)=CC(C)C(O)C(C)C/C(C)=C/C=C/C2OC)CC(OC(=O)/C=C/C(=O)NC2=C(O)CCC2=O)C1C (configuration not stated),74.2*,17.1,38.6*,33.8*,12.1
CCOc1ccc(-c2nc(Cn3nnc(C(=O)Nc4ccccc4C)c3C)c(C)o2)cc1,.,18.8,6.1,16.9,43.2*
CCNC(=O)c1cc2nc(N(C)C)n(-c3ccccc3)c2s1,37.9*,75.0*,-3.2,21.8,-38.0
Cc1cccc(NC(=O)c2ccc(N3CCCC3)nn2)c1,-9.0,-24.3,2.2,11.7,31.8*
CCOC(=O)N1CCC(NC(=O)c2cnn3c(-c4ccccc4)ccnc23)CC1,32.0*,-4.8,-4.7,2.7,39.6*
Cc1ccc(COc2cc(C(=O)NCc3ccccc3)c3ccccc3n2)cc1,-19.5,-26.5,2.1,-8.0,0.9
CCCCC(=O)Nc1ccc2c(c1)nc(CCN1CCN(c3ccc(C)cc3)CC1)n2C,3.3,4.0,0.1,0.9,6.5
Cc1ccc(C)c(S(=O)(=O)N2CCN(c3ccc4nnc(-c5ccco5)n4n3)CC2)c1,63.5*,76.1*,39.4*,45.9*,41.0*
O=C(Cc1ccccc1)N1CCN(c2nc3ccc(Cl)cc3s2)CC1,16.7,16.2,8.2,8.8,33.0*
COc1ccc(NC(=O)NCCN2CCN(c3ccc(Cl)cc3)CC2)cc1,3.0,-3.3,1.5,14.0,14.5
Cc1ccc2[nH]c(=O)c(CN(Cc3cccnc3)S(=O)(=O)c3ccccc3)cc2c1,-7.0,0.2,0.0,-4.1,9.9
SMILES,USP17 block,USP8 inh,USP10 block,USP28 inh,USP30 block
COc1ccc(NS(=O)(=O)c2ccc(/C=C\c3onc(C)c3NC(C)=O)cc2)cc1,5.4,0.7,0.9,.,.
Cc1c(C#N)c2ccccc2n1CC(=O)NCc1ccc2c(c1)OCO2,40.2*,59.8*,25.4,32.1*,22.2
COC(=O)c1cccc(Nc2c(-c3ccccc3O)nc3cnccn23)c1,-7.7,-8.4,-2.5,.,.
COc1ccc(-c2nc(CNS(=O)(=O)c3ccc(OC)c(C)c3)cs2)cc1,38.5*,2.8,5.8,6.1,24.1
CCNC(=O)N1CCCN(Cc2ccccc2F)CC1,4.0,11.9,-1.2,1.7,7.7
Cc1ccc(Cl)c(-n2nnc(C(=O)Nc3ccccc3C#N)c2C)c1,56.1*,16.5,11.5,6.3,30.2*
COc1cccc(NC(=O)CCc2nnc3n(CCCOC(C)C)c(=O)c4ccccc4n23)c1,68.7*,80.6*,4.0,69.9*,89.3*
CC(C)(C)c1ccc(-c2nc3[nH]c(=O)cc(NC(=O)c4ccco4)n3n2)cc1,.,42.6*,14.8,25.6,15.3
COC(=O)c1ccc(OCc2noc(C(=O)NCC3CCCO3)n2)cc1 (configuration not stated),-1.3,4.4,-0.6,-13.1,2.1
CC1CCN(S(=O)(=O)c2cn(CC(=O)Nc3cccc(-c4ccno4)c3)cn2)CC1,49.7*,-5.1,16.5,-11.4,-24.6
Cc1cc(S(=O)(=O)N2CCCC2c2nnc3n2CCNCC3)ccc1F (configuration not stated),-3.0,-32.0,0.8,-3.3,-3.1
CC(=O)Nc1ccc(S(=O)(=O)N2CCCC(C(=O)NCCc3ccccc3)C2)cc1 (configuration not stated),1.0,-11.6,-0.2,-9.5,-7.5
COc1ccc(NC(=O)CC(=O)c2ccc([N+](=O)[O-])cc2)cc1S(=O)(=O)Nc1ccc(Br)cc1,33.9*,72.1*,52.6*,42.4*,59.9*
N#CCCc1c(-c2ccccc2)nc2[nH]c3ccccc3n2c1=O,15.9,38.9*,12.3,6.5,11.4
CC(=O)N1CCCC(c2nc(C)cc(Nc3cccc(C)n3)n2)C1 (configuration not stated),-1.1,0.0,0.1,-0.4,5.3
COc1cccc(S(=O)(=O)N2CC[C@@H]3[C@H]2C(=O)N(C)[C@@H](C)C(=O)N3C)c1,13.9,31.7*,0.1,12.7,18.8
Cn1c(=O)c2cc(C(=O)Nc3ccccc3)cnc2n(-c2ccc(F)cc2)c1=O,8.9,2.6,14.6,2.3,6.6
CCOc1c(CC)cnc2c1c(=O)n(CC(=O)NCc1ccc(F)cc1)c(=O)n2C,4.8,7.0,1.0,11.9,16.9
COc1cc2c(cc1OC)-c1cc(-c3cc(OC)c(OC)c(OC)c3)cn1CC2,-3.1,35.9*,-3.5,-24.8,-140.5
Cc1sc(-c2ccccn2)nc1OC(=O)c1cccc(Cl)c1Cl,76.8*,-224.6,-3.5,23.4,81.9*
Cn1c(-c2c(N)n(Cc3ccc(Cl)cc3)c3nc4ccccc4nc23)nc2ccccc21,-12.9,57.0*,-5.9,-16.7,-51.8
O=C1CC2(C(=O)N(Cc3ccc(Cl)cc3)c3ccccc32)c2cn[nH]c2N1 (configuration not stated),-21.3,-8.6,2.4,1.9,0.3
CCCCCC(=O)C(CCCC)c1oc(=O)c(CCCC)c(O)c1CCCC (configuration not stated),30.3*,19.6,39.1*,14.4,25.2
CCc1nc(SCC(=O)Nc2cc(Cl)ccc2C)c2oc3ccccc3c2n1,54.2*,26.2,19.9,13.7,68.2*
Cc1cc(-c2nnc(C3CCC3)o2)c(C)n1CC(=O)NCc1ccccc1,-10.8,-3.7,-1.3,-9.5,-31.5
COc1ccc(NC(=O)c2cncc(NS(=O)(=O)c3ccccc3)c2)cc1,0.6,7.0,0.3,2.4,-0.7
COc1cccc(-c2ccc3nc(C4CCN(C(=O)N(C)C)CC4)nn3c2)c1,5.5,-0.5,-1.4,30.4*,15.5
CC(C)(C)CC(=O)N1CCC(c2nc3c(nnn3Cc3ccccc3Cl)c(=O)[nH]2)CC1,1.5,5.7,6.4,5.0,20.2
Cc1cc(C(=O)COc2ncnc3sccc23)c(C)n1CC1COc2ccccc2O1 (configuration not stated),.,5.6,-9.5,-28.8,-120.2
